Drawing on ChEMBL document CHEMBL3988442, “University of Dundee, Small-Polar-MMV Screening Library” (2021), this text covers Percent Effect for 20 compounds.

The target of this assay is AMP-activated protein kinase, AMPK (Homo sapiens) (UniProt P54646+O43741+P54619+Q9UGJ0+Q9Y478+Q13131+Q9UGI9). Nature of the assay: AMP-dependent Kinase enzyme assay. An in vitro enzyme assay that detects ADP turnover that is directly proportional to AMPK activity. This uses naive AMPK that is activated during the assay with MK-8722. The following applies: 30 µM. On the set-up: scale not given: direction of the effect not stated beside the values. The assay is classed as functional.
On to `CCc1ccc(CC)c(NCc2cnc(N3CCOCC3)nc2)c1`, for which the Percent Effect is -6.68%.

As for `N#Cc1ncn(CC(=O)N2CCCC2c2cccs2)n1` (stereo not given), the Percent Effect is -12%.

For `O=C(NC1CCCCC1)N1C[C@H]2CN(c3cnccn3)C[C@@]2(C(=O)O)C1`, the Percent Effect was found to be 2.64%.

In the case of `COc1ccc2c(c1)OCC(C(=O)NCc1ncc3c(n1)CCC3)C2` (stereo not given), the Percent Effect was -0.599%.

Turning to `COC(=O)c1ccc(N2CCN(C(=O)CCCc3cn[nH]c3)CC2)cc1`, the Percent Effect stood at 6%.

Take `Cc1nc2c(c(N3CCCOCC3)n1)CCN(c1nccs1)CC2`: the Percent Effect was -16.9%.

As to `Cc1noc(C)c1S(=O)(=O)N1CCC(n2cccn2)CC1`, the Percent Effect was -5.45%.

With `COc1ccc(F)cc1-c1ccccc1CC1CNCCNC1=O` (stereo not given), the Percent Effect was 4.74%.

Consider `O=C(NCc1ccco1)N1CCOC(c2ccccc2Cl)C1` (stereo not given), for which the Percent Effect is 3.01%.

As for `Cc1nonc1CN(C)c1nc(-c2ccco2)nc2c1CCN(C)CC2`, the Percent Effect worked out at 4.86%.

As for `CCc1nc(C)c(CC(=O)N2CCC3(CC2)OCCCC3O)c(=O)[nH]1` (stereo not given), the Percent Effect was found to be 2.99%.

In the case of `CCCc1ccc(CN2CCC3(CC2)CNC(=O)C3)o1`, the Percent Effect was found to be 18.2%.

In the case of `O=S(=O)(NC1CCCOC1)c1ccc(C(F)(F)F)nc1` (stereo not given), the Percent Effect amounted to 7.35%.

For `CCC(=O)NC(C)c1ccccc1C` (stereo not given), the Percent Effect came out at 14.9%.

As for `N#Cc1cccc(S(=O)(=O)NC2CCN(CC(F)(F)F)C2)c1` (stereo not given), the Percent Effect was -2.39%.

Take `COc1cc(NC2CCCN(c3ncccc3C#N)C2)cc(OC)c1` (stereo not given): the Percent Effect was -37.2%.

As for `CC(C)c1cc(C2CCN(C(=O)Cn3cnnn3)CC2)[nH]n1`, the Percent Effect was determined as 12.8%.

For `COCCC1(C(=O)O)CCCN(C(=O)c2cnc3c(c2)CCCC3)C1` (stereo not given), the Percent Effect stood at 2.02%.

With `CCNc1ncc(C(=O)NCCc2csc(-c3ncccn3)n2)cn1`, the Percent Effect is -8.34%.

On to `COCC(=O)N1CCCC1(C(=O)N(C)C)c1cnccn1` (stereo not given), for which the Percent Effect is 6.8%.
